PubChem BioAssay AID2216 (Broad Institute, 2009)
Among all 300,000 compounds or so, about 3,300 (1.1%) were called active. Roughly 6% stayed inconclusive and do not appear here. The entries come from a sample that favours actives as a whole. A number with no mark means an inactive call.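 Rule for the calls: active = more than half of the replicate wells show a fall in the fluorescence ratio signal beyond about 16% (limit read from the data, passing the limit was not always enough); inconclusive = exactly half of the replicate wells pass the set limit; inactive = fewer than half of replicates pass the limit.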

These compounds were tested on Ran GTPase (GTP-bound) - importin-beta complex (assay: inhibitors of RanGTP-importin-beta interaction, primary screen, biochemical, FRET, CFP-Ran, YFP-importin-beta, homogeneous (AID 2216;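 note: 0% = DMSO wells and 100% = Ran loaded with GDP instead of GTP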)). Conditions: cell-free CFP-Ran/YFP-importin-beta FRET ratio; hits give high values; concentration not given here.

Compound | inhibition
CCCCN(CCCC)CC(O)Cn1c2ccccc2c(=O)c2ccccc21 (stereo unspecified) | 114% (active)
CCCN1CC=C2C(C#N)=C(N)C(C#N)(C#N)C(c3cc(OC)ccc3OC)C2C1 (stereo unspecified) | 36.6% (active)
CC1CC(C)CN(S(=O)(=O)c2cccc3nonc23)C1 (stereo unspecified) | 2.14%
O=C(COC(=O)CNS(=O)(=O)c1ccc(F)c(F)c1F)NC1CCCC1 | -1.07%
Cc1occc1C(=O)N/N=C/c1ccc(-c2cccc([N+](=O)[O-])c2)o1 | -1.61%
COC(=O)C1=C(C)OC(N)=C(C#N)C1c1cc(OC)ccc1OC (stereo unspecified) | -2.56%
COc1ccc(C2C(C#N)=C(N)Oc3cc(N)ccc32)cc1OC (stereo unspecified) | 70.8% (active)
Cc1ccc(CCNC(=O)c2ccc3nc4ccccc4c(=O)n3c2)cc1 | 8.55%
COC(=O)c1c(-c2ccsc2)oc2ccc(-c3cc(OC)c(OC)c(OC)c3)cc12 | -4.62%
N#C/C(=C/c1ccc(-c2ccccc2[N+](=O)[O-])o1)C(=O)NCCN1CCCCC1 | 0.797%
COc1ccc(C(=O)CC(=O)c2ccc(C)cc2)c(O)c1 | 2.86%
CCN(CCCNC(=O)CCn1c(=O)[nH]c2ccsc2c1=O)c1ccccc1 | 8.57%
Cn1cccc1-c1nc2ccccc2n1C | 3.82%
Cc1cc(C)c2nc3nc(C)cc(C)c3c(N)c2c1 | 123% (active)
COCc1[nH]nc2c1C(C1C=CCCC1)C(C#N)=C(N)O2 (stereo unspecified) | -7.86%
OCCCNc1nc(-c2ccccc2)c2cc(Cl)ccc2n1 | 50.7% (active)
CN(C)S(=O)(=O)c1ccc(N2CCCC2)c(C(=O)Nc2ccc(Br)cc2F)c1 | 0.866%
CCc1cccc(NC(=O)COC(=O)C2CCN(c3ccc(C(F)(F)F)cn3)CC2)c1 | -2.11%
Cc1ccc(-c2nc3ccccc3[nH]c2=O)cc1 | 3.42%
Cc1cccn2c(=O)nc(SCC(=O)NCc3ccccc3Cl)nc12 | -2.28%
CC(=O)Nc1ccc(-c2nc3ccccc3o2)cc1 | -2.08%
CC(=O)C12CC(C)=C(C)CC1CC1C3CCC4=CC(=O)CCC4(C)C3CCC12C (stereo unspecified) | 1.03%
CCCCCCc1ccc(O)cc1O | -0.89%

Compound | inhibition
C=CCOc1cccc(C2C(C(=O)c3ccc(C)o3)=C(O)C(=O)N2c2nnc(C)s2)c1 (stereo unspecified) | -5.03%
Cc1cc(C)c(S(=O)(=O)N2CCCC2CNC(=O)c2ccc3c(c2)OCO3)c(C)c1 (stereo unspecified) | 4.9%
COCCCn1c(SCC(=O)Nc2oc(C)c3c(C)n[nH]c(=O)c23)nc2sc3c(c2c1=O)CCC3 | -0.217%
Cc1ccc(OCCNC(=O)CNC(=O)c2ccc(C)c(C)c2)cc1 | 4.18%
COc1ccc(CNC(=O)COC(=O)CCS(=O)(=O)c2ccc(C)cc2)cc1OC | 2.29%
CCN1CCN(C(c2cccnc2)c2cc(Cl)c3cccnc3c2O)CC1 (stereo unspecified) | 2.34%
CCN1CCN(C2CCCCC2NS(=O)(=O)c2ccc(Cl)cc2)CC1 (stereo unspecified) | 1.58%
C/C(=N/OC(=O)c1c(-c2c(F)cccc2Cl)noc1C)c1cnccn1 | -0.76%
Cc1nc(Nc2ccc(S(=O)(=O)N3CCCC3)cc2)c2nnn(Cc3ccccc3)c2n1 | 5.61%
O=C(Cc1ccc(S(=O)(=O)N2CCOCC2)s1)NCCOc1ccccc1F | 0.747%
CCOc1ccc(-n2c(O)c(/C=N/c3ccnn3Cc3ccncc3)c3ccccc3c2=O)cc1 | 0.299%
COc1ccccc1OCC(=O)Nc1ccccc1C(=O)NC1CC1 | -1.85%
O=C(NCC1(N2CCCCC2)CCCCC1)c1ccc(NS(=O)(=O)c2ccc(F)cc2)cc1 | -1.33%
O=C(NCCCN1CCCC1=O)c1ccc(S(=O)(=O)Nc2ccccc2)cc1 | -2.45%
COCCNc1nc2nonc2nc1N(C)Cc1ccc(C)cc1 | -1.03%
N#CC1=C(N)OC2=C(C(=O)CCC2)C1C1CC=CCC1 (stereo unspecified) | -2.87%
CCCCc1nc2cc(C(=O)N3CCCCC3CCO)ccc2o1 (stereo unspecified) | 2.55%
Nc1nonc1-c1nc2ccccc2n1Cc1ccc(F)cc1 | 3.99%
CC(OC(=O)CNC(=O)c1cccc(F)c1)C(=O)NC1CCCCC1C (stereo unspecified) | 18.8% (active)
COc1ccc(CCn2c(=N)c(C(=O)NCC3CCCO3)cc3c(=O)n4cccc(C)c4nc32)cc1OC (stereo unspecified) | 0.0539%
CCCC(=O)Nc1ccc(C(=O)N/N=C/c2ccc[nH]2)cc1 | 2.49%
Cn1c2ccccc2c(=O)c2c(O)cccc21 | 19.5% (active)
O=S(=O)(NCCCc1ccccc1)c1ccc(Br)cc1 | -1.87%

Compound | inhibition
CCN1CCN(CC(=O)Nc2sc3c(c2C#N)CCC3)CC1 | -1.32%
COc1cc(C(=O)NCC(=O)N2CC=C(c3ccccc3)CC2)cc(OC)c1OC | 0.563%
CCOC(=O)C1(Cc2cccc(OC)c2)CCN(C(C)COC)CC1 (stereo unspecified) | 7.78%
COc1ccc(C(=O)C[n+]2ccc(C)cc2)cc1 | 6.13%
CS(=O)(=O)c1ccc(C(=O)OCC(=O)NNC(=O)COc2ccc(Cl)cc2)cc1 | -2.55%
Cc1ccc(NC(=S)NCCN2CCOCC2)cc1 | 18% (active)
COc1ccccc1NC(=O)Nc1nc(CC(=O)Nc2ccccc2F)cs1 | 1.51%
CC12CCC(=O)N1C(C(=O)NCCN1C(=O)S/C(=C\c3ccccc3F)C1=O)CS2 (stereo unspecified) | 6.01%
Cc1cccn2c(=O)c(/C=C(\C#N)S(=O)(=O)c3ccc(Cl)cc3)c(N3CCC(C(N)=O)CC3)nc12 | 16.6% (active)
CC(=O)c1ccc(S(=O)(=O)NC2CC(=O)N(c3ccc4c(c3)OCCO4)C2)cc1 (stereo unspecified) | -0.763%
CCCC(=O)N1CCc2[nH]c3ccccc3c2C1 | 29% (active)
O=C(CCl)NNc1nc(-c2ccccc2)c2cc(Cl)ccc2n1 | -0.54%
O=C(COC(=O)c1ncc(Cl)c(Cl)c1Cl)NC1CCS(=O)(=O)C1 (stereo unspecified) | 1.31%
Cc1ccc(S(=O)(=O)NCC(=O)N2CCN(c3ccccn3)CC2)cc1 | -4.7%
C=CCNC(=S)N1CCc2[nH]c3ccccc3c2C1 | 3.44%
O=C(Nc1ccccc1-c1ccccc1)c1cccs1 | 22.1% (active)
COC(=O)c1ccc(SCc2ccccc2)nc1 | 1.08%
COC(=O)[C@]1(C)N[C@H](c2ccc(-c3ccc(Cl)c(Cl)c3)cc2)[C@@H]2C(=O)N(C)C(=O)[C@@H]21 | 1.99%
N#Cc1c(N)sc2c1CCN(C(=O)OCc1ccccc1)C2 | 8.85%
Cc1sc(NC(=O)c2ccc3ncsc3c2)c(C(N)=O)c1C | 7.92%
Cc1cc(C)c(S(=O)(=O)n2cc(C(C)C(N)C(=O)O)c3ccccc32)c(C)c1 (stereo unspecified) | -3.39%
CCCCN(C1CCS(=O)(=O)C1)S(=O)(=O)c1ccc(C(C)C)cc1 (stereo unspecified) | 0.359%
Cc1ccc(NC(=O)COc2coc(CN3CCc4ccccc4C3)cc2=O)cc1Cl | 1.39%

Compound | inhibition
Cc1ccc(S(=O)(=O)CC(=O)Nc2sc(C)c(C)c2C(N)=O)cc1 | 1.11%
CC(=O)c1ccc(-c2ccc(Cn3c(C)nc4cc(N)c(C)nc43)cc2)cc1 | 27.1% (active)
N#C/C(=C/c1ccc(N2CCOCC2)o1)C(=O)N1CCOCC1 | 39.5% (active)
CCOC(=O)C1=C(O)/C(=C/c2ccc(OCC(=O)Nc3ccc(C)cc3)cc2)N=C1C | 70.2% (active)
CCCCn1c(N)c(N(CCC(C)C)C(=O)CC2OC(=O)c3ccccc32)c(=O)[nH]c1=O (stereo unspecified) | 0.056%
Cc1ccc(C(=O)N2CCN(C(=O)N3CCOCC3)CC2)cc1 | -2.03%
Cc1cc(C)c2nc(-c3ccco3)cc(C(=O)O)c2c1 | -1.33%
Cc1nc(-c2ccccc2)sc1C1(C)CC(c2cccnc2)=NO1 (stereo unspecified) | 4.13%
CSc1sc(C)cc1C1C(C#N)=C(N)N(c2cccnc2)C2=C1C(=O)CCC2 (stereo unspecified) | 18.2% (active)
O=S(=O)(NC1CCCCC1N1CCC(O)CC1)c1ccc(Cl)cc1 (stereo unspecified) | 74.6% (active)
CCCCCCCNC(=O)C1(CC2CC(c3cccc(Br)c3)=NO2)CCN(C(=O)c2cc(OCC)c(OCC)c(OCC)c2)CC1 (stereo unspecified) | -1.08%
Cc1cc(C)c(C#N)c(N2CCC(C(N)=O)CC2)n1 | -1.05%
CCOC(=O)N1CCN(Cc2nnc(-c3ccccc3Cl)o2)CC1 | -2.66%
CCCn1nc(NC(=O)C(C)C)c2cc3cc(OC)ccc3nc21 | 57.9% (active)
Cc1ccc2c(C)c(C(=O)N3CCN(c4ccncc4)CC3)oc2c1C | 1.96%
O=C(NC1CCCCC1)c1ccc(-c2ccc(Cl)cc2)o1 | 8.43%
COc1ccc(C)cc1NC(=O)CSc1nc(SC)ns1 | 2.19%
O=C(Nc1cccc(NC(=O)c2ccccc2[N+](=O)[O-])c1)c1ccccc1Cl | 1.99%
CC(=O)NCC(=O)N1CCC(n2nccc2NC(=O)CCCc2ccccc2)CC1 | -2.9%
CCOC(=O)C1=C(N)N(c2ccc(C)cc2)C2=C(C(=O)CCC2)C1c1cccs1 (stereo unspecified) | 1.06%
COc1ccc(CNC(=O)C2(CC3CC(c4ccccc4)=NO3)CCN(C(=O)c3cccc(O)c3)CC2)cc1 (stereo unspecified) | 5.15%
COC(=O)c1sc(NC(=O)c2ccc(OC)cc2OC)nc1C | -3.52%
